# Screens as filed in PubChem.
# FBPA Giardia inh: Giardia lamblia aldolase inhibition. 290,000 tested, 0.71% active. purified Giardia FBPA. Potency, µM (top dose mostly 59.6 µM), inactives show top-dose activity, negative = inhibition, hits mostly inhibitors. A8B2U2; further: potency means the concentration at half of the fitted maximal effect; nearly all actives have a fitted effect of over 55% in size
# Target sequence (A8B2U2 whole entry, looked up): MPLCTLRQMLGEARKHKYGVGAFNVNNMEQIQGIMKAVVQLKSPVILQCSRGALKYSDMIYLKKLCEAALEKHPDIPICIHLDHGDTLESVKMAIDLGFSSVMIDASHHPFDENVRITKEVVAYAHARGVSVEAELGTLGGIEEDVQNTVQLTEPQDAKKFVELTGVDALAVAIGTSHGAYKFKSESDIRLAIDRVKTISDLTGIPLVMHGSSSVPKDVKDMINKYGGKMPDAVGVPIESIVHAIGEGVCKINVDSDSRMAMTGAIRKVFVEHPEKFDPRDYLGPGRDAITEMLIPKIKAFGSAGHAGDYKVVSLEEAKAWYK
#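 Giardia FBPA (40 nM reagent) was preincubated 10 min at RT with compound (up to 57.5 uM final), then substrate plus GAPDH/TPI/NAD/arsenate coupling system with diaphorase/resazurin was added; resorufin fluorescence (525/598 nm) was read after 20 min.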
# HCV inh: inhibitors of hepatitis C virus infection; Huh7.5.1 HCVcc-Cre infection, luciferase reporter, 44 h; Potency, µM (highest dose often 41.8 µM), without a hit: top-dose activity change, negative = inhibition, usual class: inhibitors; 340,000 tested, 3.4% active; AID 651820; further: potency means the concentration at half of the fitted maximal effect
#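 Luciferase read-out (15 sec integration) after a 15 min room-temperature substrate step quantifies HCVcc-Cre infection. Cells, 1,000 per well, had compound added 4 h post-plating, then virus at ~0.5 moi, and were cultured 44 h.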
# LASV entry inh: Lassa virus entry inhibition. 300,000 tested, 1.2% active. Potency, µM (series often up to 37.9 µM), inactives show at the highest dose activity change, negative = inhibition, hits mostly inhibitors. Lassa virus pseudotype entry inhibition, cell reporter; calls by dose curve; tested in HEK293 cells; further: potency means the concentration at half of the fitted maximal effect; nearly all actives have a fitted effect of over 50% in size
# MARV entry inh: Marburg virus entry inhibition. Marburg virus pseudotyped entry inhibition, cell reporter. Potency, µM (doses to about 37.8 µM), for inactives: at the top dose activity change, negative = inhibition, actives largely listed as inhibitors. 300,000 tested, 1.8% active. AID 540276; calls by dose curve; tested in HEK293 cells; further: potency means the concentration at half of the fitted maximal effect
# HCMV antiviral: inhibitors of human cytomegalovirus; HFF cells, HCMV-luciferase reporter, 72 h; hits give low values; activity change, negative = inhibition, % at 57.5 µM; 410,000 tested, 4.5% active; in the data active means activity change below about -60%; inconclusive means no clear call, values can overlap the other calls; inactive means above about -39%
#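 HFF cells seeded 16 h at 37C, treated with compounds, infected with luciferase-reporter HCMV at MOI 1 PFU/cell; luciferase read at 72 h post infection, normalized to buffer-only and Salinomycin controls.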
# FMDV inh: antivirals against foot and mouth disease virus | FMDV antiviral cell-based qHTS | Potency, µM (titrated, usually from 57.9 µM), for inactives: top-dose activity change, negative = inhibition, actives largely listed as inhibitors | 410,000 tested, 1.2% active; calls by dose curve; tested in HEK293T cells; further: read-out not given here; potency means the concentration at half of the fitted maximal effect; nearly all actives have a fitted effect of over 45% in size
# Starred values were filed as active, the others as inactive; ? = inconclusive; · = no result given; [ ] = dose if it differs, or a comment. Shown are actives, neighbours in structure and some others; about 8.3% of the full set was active somewhere. Unless noted, the call rests on the fitted dose curve; in most records, active means well fitted curve in the direction sought with a large enough effect; inconclusive means small, poorly fitted or top-dose-only effect, or another doubt; inactive means no such curve, though single readings can be large; an effect the other way counts as inactive or inconclusive. On the % scale 0 is the no-effect control and ±100 the full control effect.
SMILES,FBPA Giardia inh,HCV inh,LASV entry inh,MARV entry inh,HCMV antiviral,FMDV inh
CCCCOc1ccc(-c2cc(C(=O)NNC(=S)NCC)c3ccccc3n2)cc1,-11.3%,11.2µM*,?,1.46µM*,-92.7*,?
Cc1onc(-c2c(Cl)cccc2Cl)c1C(=O)NC1CCCCC1,·,12.6µM*,?,?,2.5,-20.4%
COc1cc2c(cc1OC)CN(c1nc(CN3CCOCC3)nc3sc4c(c13)CCCC4)CC2,0.8%,?,?,?,1.2,?
COCCn1c(C)cc(C(=O)CSc2nc3ccccc3c(=O)[nH]2)c1C,-9.0%,8.91µM*,?,?,15.4,-1.0%
Cc1sc2ncnc(N/N=C/c3cccc(O)c3)c2c1C,-22.3%,?,27.5%,3.16µM*,?,-5.0%
COc1cccc([C@H]2/C(=C(\O)c3ccc(OC)c(OC)c3)C(=O)C(=O)N2c2cc(C)on2)c1,·,·,·,-12.3%[46.1 µM],·,·
CCOc1ccc(NCc2cccn2-c2nnc(N3CCC(C(=O)NCCCN4CCCCC4C)CC3)s2)cc1 (centres undefined),-6.3%,?,·,·,-66.3*,-13.5%
CN1[C@@H]2CC(OC(=O)[C@@H](CO)c3ccccc3)C[C@H]1[C@H]1O[C@H]12 (some centres undefined),·,·,·,-11.3%[46.1 µM],·,·
CCOc1ccc(NS(=O)(=O)c2ccc(NC(=S)NC(=O)CC(C)C)cc2)cc1,-2.6%,11.2µM*,?,-20.9%,-1.4,20.2%
COc1ccc(S(=O)(=O)N(CCO)c2ccccc2CN(C)CC=Cc2ccc(Cl)cc2)cc1,-8.7%,·,·,·,·,·
CCC(=O)N1c2ccccc2CC1C(=O)NCCCN1CCN(c2cccc(Cl)c2)CC1 (centres undefined),·,·,-3.0%[46.1 µM],·,-7.6,0.0%
CC1=Nc2cc(C(=O)O)ccc2Sc2c(C)ccc(C)c21,?,-17.2%,-8.7%,?,-33.7,-25.2%
CC(=O)N1CCN(C)CC1,-7.5%,·,·,·,·,-13.6%
CC(=O)CCc1ccc(OCC(O)CNC2CCCc3ccccc32)cc1 (centres undefined),-1.9%,?,-10.9%,?,-73.2*,-9.2%
COc1cccc(CC(=O)Nc2nc(-c3cc(OC)ccc3OC)cs2)c1,-1.9%,?,·,-7.3%[46.1 µM],-15.0,33.6%
Cc1cccc2sc(NNC(=O)c3ccc(S(=O)(=O)N4CCCC(C)C4)cc3)nc12 (centres undefined),-26.1%,2.82µM*,?,?,-71.7*,10µM*
O=C(Nc1nc(-c2ccccc2)cs1)c1cccc([N+](=O)[O-])c1,·,12.6µM*,9.2%,-18.6%,4.0,-18.1%
N#Cc1ccc2c(=O)n(-c3ccccc3)sc2c1,·,·,·,·,45.3,38.3%
CCCN(CC(=O)Nc1cc(Cl)cc(Cl)c1)CC(=O)Nc1ccc(F)c(F)c1F,-9.4%,?,?,?,-87.3*,-22.8%
Cn1c2ccccc2c2cc(C(=O)N3CCOc4ccc(C(C)(O)CCn5cccn5)cc4C3)ccc21 (centres undefined),·,·,·,·,·,-10.2%
OC(c1ccccc1)(C1CCCCC1)C(CN1CCOCC1)c1ccccc1 (centres undefined),-12.4%,?,-8.2%[46.1 µM],?,-38.9,?
COc1ccc(NC(=O)c2ccc(C)o2)c([N+](=O)[O-])c1,2.8%,6.1%,6.2%,0.5%,-12.2,36.0%
CC(O)(c1ccncc1)c1nc(-c2cccc(C(F)(F)F)c2)cs1 (centres undefined),·,·,·,·,-69.2*,?
O=C(Nc1ccc2nn(-c3ccccc3)nc2c1)c1ccc2c(c1)OCCO2,-0.6%,7.08µM*,?,-19.7%[46.1 µM],?,25.1µM*
COC(=O)N/N=C(C)\C=C\c1ccco1,-9.2%,-3.6%,16.3%,8.6%,-0.3,42.6%
SMILES,FBPA Giardia inh,HCV inh,LASV entry inh,MARV entry inh,HCMV antiviral,FMDV inh
Cc1cccc(NC(=S)N2CCN(C(=O)c3ccco3)CC2)c1,·,-2.2%,-27.7%[46.1 µM],-14.2%[46.1 µM],-18.8,1.3%
CC1=C(C)/C(=N\OS(=O)(=O)c2ccc(C)cc2)C=CC1=O,3.97µM*,?,6.31µM*,1.41µM*,-85.6*,20µM*
COc1ccc(N2CSC3=C(C#N)C(c4cc(OC)ccc4OC)CC(=O)N3C2)c(OC)c1 (centres undefined),1.58µM*,?,·,4.1%,·,-21.1%
C=C(CC1([C@@H](NP(=O)(c2ccccc2)c2ccccc2)[C@H]2C[C@@H]2CCN(C(=O)OCC)S(=O)(=O)c2ccc(C)cc2)CC1)c1ccccc1,-0.2%,·,·,·,·,·
COc1cc2c(cc1OC)CN(c1nc(CN3CCCCC3)nc3sc4c(c13)CCCC4)CC2,-0.4%,22.4µM*,?,?,36.5,-7.5%
COC(=O)c1ccc(NC(=O)c2nn(C)c3c2CS(=O)(=O)c2ccccc2-3)cc1,·,·,4.0%[46.1 µM],·,0.1,-12.2%
Cc1cccc(NCC(=O)N/N=C/c2ccc(Br)cc2)c1,1.3%,?,?,-18.0%[46.1 µM],7.1,-7.0%
CCCCC(=O)NC(c1ccccc1)c1ccc2cccnc2c1O (centres undefined),?,2.82µM*,?,?,-99.6*,-4.1%
CC(=O)N1CCCc2ccc(NC(=O)c3ccc(OC(C)C)cc3)cc21,·,·,?,·,-60.5*,11.2µM*
CC(C)Oc1ccc(C(=O)OCC(=O)NC2CCCCCC2)cc1,·,11.2µM*,·,·,0.0,?
O=C(Nc1cccnc1)c1ccc(CN2CCc3ccccc3C2)cc1,?,4.47µM*,-29.6%,-5.7%,-35.3,?
COc1ccc(C(=O)O/N=C(\N)Cc2ccc(Cl)c(Cl)c2)cc1OC,1.1%,22.4µM*,?,?,18.0,?
COc1ccc(C2CC(=O)N3CN(C4CCCCC4)CSC3=C2C#N)cc1 (centres undefined),·,·,4.7%[46.1 µM],25.2%[46.1 µM],12.2,-13.7%
Cc1ccc(CN2CCSc3ccc(C(=O)NCCCN4CCOCC4)cc32)cc1,·,-21.1%,·,·,-13.5,-5.1%
CCOC(=O)c1ccc(NC(=O)c2c(NCc3cccs3)sc3c2CCCCC3)cc1,·,·,?,·,-32.1,5.8%
O=C(Nc1ncc([N+](=O)[O-])s1)c1cccc([N+](=O)[O-])c1,?,?,·,·,-99.3*,-73.5%
CN(C(=O)COC(=O)c1cc([N+](=O)[O-])ccc1N1CCOCC1)C1CCCCC1,·,·,·,·,4.1,-29.6%
Cc1ccc(S(=O)(=O)c2nc(Nc3ccccc3N3CCOCC3)sc2Cl)cc1,·,10µM*,0.2%,?,-34.1,-3.6%
CCCN1CCN(CCCNC(=O)c2ccc3c(Cl)c4c(nc3c2)CCCC4)CC1,13.5%,?,·,·,0.0,-24.8%
CCN(CC)c1nc(C#N)cc(-c2ccc(OC)cc2)n1,4.6%,7.08µM*,?,?,-20.4,?
